# Test results as given in the supplement of paper PMC12282887.
# ± gives the standard deviation of the averaged measurements.
# System: E. coli BW25113 marRABp lux reporter
# Assay: promoter activity interaction Z-score (Lux/OD deviation from empty-vector control); higher = stronger promoter induction by the compound
# Experimental: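 E. coli BW25113 (wild type or ΔmarA/ΔsoxS/Δrob) carrying pTU175 luxCDABE promoter reporters was grown in LB in 384-well plates at 37°C with each of 94 compounds at 4 two-fold concentrations, in biological duplicates. Luminescence and OD600 were read every 30 min for 12 h and integrated as AUC over 8 h (0-8 h WT, 1-9 h mutants). Lux AUC was divided by OD AUC; the interaction score is the residual of a Huber robust fit of each promoter against the empty-vector control, then Z-transformed per promoter.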
# [1] = 0.29 µg/ml, genetic background: wild type
# [2] = 0.29 µg/ml, genetic background: ΔmarA
# [3] = 0.29 µg/ml, genetic background: Δrob
# [4] = 0.29 µg/ml, genetic background: ΔsoxS
smiles,measurement,setting,value
CO[C@@]12[C@H](COC(N)=O)C3=C(C(=O)C(C)=C(N)C3=O)N1C[C@@H]1N[C@@H]12 [Mitomycin C],promoter activity interaction Z-score,"0.063 µg/ml, genetic background: wild type",-0.000521 ± 0.092
same,promoter activity interaction Z-score,"0.063 µg/ml, genetic background: ΔmarA",-0.0389 ± 0.12
same,promoter activity interaction Z-score,"0.063 µg/ml, genetic background: Δrob",0.174 ± 0.0026
same,promoter activity interaction Z-score,"0.063 µg/ml, genetic background: ΔsoxS",-0.0406 ± 0.22
same,promoter activity interaction Z-score,"0.13 µg/ml, genetic background: wild type",0.0648 ± 0.23
same,promoter activity interaction Z-score,"0.13 µg/ml, genetic background: ΔmarA",0.518 ± 1.1
same,promoter activity interaction Z-score,"0.13 µg/ml, genetic background: Δrob",0.208 ± 0.51
same,promoter activity interaction Z-score,"0.13 µg/ml, genetic background: ΔsoxS",0.0422 ± 0.14
same,promoter activity interaction Z-score,"0.25 µg/ml, genetic background: wild type",0.242 ± 0.24
same,promoter activity interaction Z-score,"0.25 µg/ml, genetic background: ΔmarA",-0.125 ± 0.18
same,promoter activity interaction Z-score,"0.25 µg/ml, genetic background: Δrob",0.258 ± 0.1
same,promoter activity interaction Z-score,"0.25 µg/ml, genetic background: ΔsoxS",-0.121 ± 0.19
same,promoter activity interaction Z-score,"0.5 µg/ml, genetic background: wild type",-0.107 ± 0.17
same,promoter activity interaction Z-score,"0.5 µg/ml, genetic background: ΔmarA",0.219 ± 0.99
same,promoter activity interaction Z-score,"0.5 µg/ml, genetic background: Δrob",-0.172 ± 0.14
same,promoter activity interaction Z-score,"0.5 µg/ml, genetic background: ΔsoxS",-0.177 ± 0.11
NCC[C@H](O)C(=O)N[C@@H]1C[C@H](N)[C@@H](O[C@H]2O[C@H](CN)[C@@H](O)[C@H](O)[C@H]2O)[C@H](O)[C@H]1O[C@H]1O[C@H](CO)[C@@H](O)[C@H](N)[C@H]1O [Amikacin],promoter activity interaction Z-score,"0.07 µg/ml, genetic background: wild type",-0.0461 ± 0.062
same,promoter activity interaction Z-score,"0.07 µg/ml, genetic background: ΔmarA",-0.273 ± 0.075
same,promoter activity interaction Z-score,"0.07 µg/ml, genetic background: Δrob",-0.255 ± 0.1
same,promoter activity interaction Z-score,"0.07 µg/ml, genetic background: ΔsoxS",-0.0126 ± 0.0034
same,promoter activity interaction Z-score,"0.15 µg/ml, genetic background: wild type",-0.123 ± 0.09
same,promoter activity interaction Z-score,"0.15 µg/ml, genetic background: ΔmarA",-0.134 ± 0.044
same,promoter activity interaction Z-score,"0.15 µg/ml, genetic background: Δrob",-0.00793 ± 0.05
same,promoter activity interaction Z-score,"0.15 µg/ml, genetic background: ΔsoxS",-0.13 ± 0.069
same,promoter activity interaction Z-score,[1],0.0977 ± 0.14
same,promoter activity interaction Z-score,[2],0.566 ± 0.32
same,promoter activity interaction Z-score,[3],0.0547 ± 0.082
same,promoter activity interaction Z-score,[4],0.193 ± 0.079
COc1cccc2c1C(=O)c1c(O)c3c(c(O)c1C2=O)C[C@@](O)(C(=O)CO)C[C@@H]3O[C@H]1C[C@H](N)[C@H](O)[C@H](C)O1 [Doxorubicin],promoter activity interaction Z-score,[1],0.237 ± 0.34
same,promoter activity interaction Z-score,[2],-0.264 ± 0.2
same,promoter activity interaction Z-score,[3],-0.254 ± 0.1
same,promoter activity interaction Z-score,[4],0.0277 ± 0.11
same,promoter activity interaction Z-score,"0.58 µg/ml, genetic background: wild type",-0.0763 ± 0.21
same,promoter activity interaction Z-score,"0.58 µg/ml, genetic background: ΔmarA",0.0102 ± 0.26
same,promoter activity interaction Z-score,"0.58 µg/ml, genetic background: Δrob",-0.188 ± 0.032
same,promoter activity interaction Z-score,"0.58 µg/ml, genetic background: ΔsoxS",0.0987 ± 0.23
same,promoter activity interaction Z-score,"1.2 µg/ml, genetic background: wild type",0.0323 ± 0.31
same,promoter activity interaction Z-score,"1.2 µg/ml, genetic background: ΔmarA",-0.148 ± 0.1
same,promoter activity interaction Z-score,"1.2 µg/ml, genetic background: Δrob",-0.236 ± 0.064
same,promoter activity interaction Z-score,"1.2 µg/ml, genetic background: ΔsoxS",0.0249 ± 0.092
same,promoter activity interaction Z-score,"2.3 µg/ml, genetic background: wild type",-0.0695 ± 0.11
same,promoter activity interaction Z-score,"2.3 µg/ml, genetic background: ΔmarA",-0.158 ± 0.16
same,promoter activity interaction Z-score,"2.3 µg/ml, genetic background: Δrob",-0.24 ± 0.021
same,promoter activity interaction Z-score,"2.3 µg/ml, genetic background: ΔsoxS",-0.0671 ± 0.12
